Measured values as given in ChEMBL document CHEMBL1961873, “Compounds: GSK PKIS; Assays: Nanosyn kinase panel” (2012).
Several values for one entry are separate records, joined by “and”; a condition that tells them apart may be missing. Equal entries are not always repeated.

Tests used:
[1] = molecular target: Casein kinase I isoform gamma-2 (Homo sapiens) (UniProt P78368); details: at 1 µM
[2] = molecular target: Casein kinase I isoform gamma-3 (Homo sapiens) (UniProt Q9Y6M4); details: at 0.1 µM
[3] = molecular target: Casein kinase I isoform gamma-3 (Homo sapiens) (UniProt Q9Y6M4); details: at 1 µM
[4] = molecular target: Cyclin-dependent kinase 1 (Homo sapiens) (UniProt P06493); details: at 0.1 µM
[5] = molecular target: Cyclin-dependent kinase 1 (Homo sapiens) (UniProt P06493); details: at 1 µM
[6] = molecular target: Cyclin-dependent kinase 2 (Homo sapiens) (UniProt P24941); details: at 0.1 µM
[7] = molecular target: Cyclin-dependent kinase 2 (Homo sapiens) (UniProt P24941); details: at 1 µM
[8] = molecular target: Cyclin-dependent kinase 2 (Homo sapiens) (UniProt P24941); details: at 0.1 µM; remark: listed apart in the source
[9] = molecular target: Cyclin-dependent kinase 2 (Homo sapiens) (UniProt P24941); details: at 1 µM; remark: listed apart in the source
[10] = molecular target: T1, CDK3/Cyclin E (Homo sapiens) (UniProt P24864+Q00526); details: at 0.1 µM
[11] = molecular target: T1, CDK3/Cyclin E (Homo sapiens); details: at 1 µM
[12] = molecular target: Cyclin-dependent kinase 4 (Homo sapiens) (UniProt P11802); details: at 0.1 µM
[13] = molecular target: Cyclin-dependent kinase 4 (Homo sapiens) (UniProt P11802); details: at 1 µM
[14] = molecular target: Cyclin-dependent kinase 5 (Homo sapiens) (UniProt Q00535); details: at 0.1 µM
[15] = molecular target: Cyclin-dependent kinase 5 (Homo sapiens) (UniProt Q00535); details: at 1 µM
[16] = molecular target: Cyclin-dependent kinase 6 (Homo sapiens) (UniProt Q00534); details: at 0.1 µM
[17] = molecular target: Cyclin-dependent kinase 6 (Homo sapiens) (UniProt Q00534); details: at 1 µM
[18] = molecular target: Dual specificity protein kinase CLK2 (Homo sapiens) (UniProt P49760); details: at 0.1 µM
[19] = molecular target: Dual specificity protein kinase CLK2 (Homo sapiens) (UniProt P49760); details: at 1 µM
[20] = molecular target: Dual specificity protein kinase CLK3 (Homo sapiens) (UniProt P49761); details: at 0.1 µM
Sequence of Dual specificity protein kinase CLK3 (Homo sapiens) (P49761 whole entry, looked up): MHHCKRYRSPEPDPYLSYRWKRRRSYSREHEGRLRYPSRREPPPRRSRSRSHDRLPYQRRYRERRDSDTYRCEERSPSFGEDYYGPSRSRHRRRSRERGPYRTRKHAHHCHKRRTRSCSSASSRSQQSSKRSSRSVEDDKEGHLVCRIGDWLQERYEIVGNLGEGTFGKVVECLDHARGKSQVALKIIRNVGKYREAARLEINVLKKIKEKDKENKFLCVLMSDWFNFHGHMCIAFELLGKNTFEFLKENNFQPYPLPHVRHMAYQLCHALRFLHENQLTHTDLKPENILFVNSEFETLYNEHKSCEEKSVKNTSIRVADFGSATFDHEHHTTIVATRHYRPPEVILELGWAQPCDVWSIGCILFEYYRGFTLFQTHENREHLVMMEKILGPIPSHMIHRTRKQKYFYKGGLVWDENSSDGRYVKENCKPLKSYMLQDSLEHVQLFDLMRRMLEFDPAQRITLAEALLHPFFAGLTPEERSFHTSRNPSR

Sequence of Casein kinase I isoform gamma-2 (Homo sapiens) (P78368 whole entry, looked up, canonical isoform): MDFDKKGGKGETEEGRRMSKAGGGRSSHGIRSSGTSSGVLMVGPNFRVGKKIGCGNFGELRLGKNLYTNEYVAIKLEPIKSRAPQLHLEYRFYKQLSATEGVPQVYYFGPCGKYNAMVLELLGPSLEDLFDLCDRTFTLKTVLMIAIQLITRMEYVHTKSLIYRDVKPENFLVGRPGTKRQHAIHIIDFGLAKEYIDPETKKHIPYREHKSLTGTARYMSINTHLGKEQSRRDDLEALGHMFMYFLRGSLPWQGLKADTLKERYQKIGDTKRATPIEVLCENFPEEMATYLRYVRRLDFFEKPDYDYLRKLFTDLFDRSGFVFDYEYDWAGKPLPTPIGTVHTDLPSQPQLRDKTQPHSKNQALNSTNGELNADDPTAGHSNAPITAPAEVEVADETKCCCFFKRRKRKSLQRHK
Sequence of Dual specificity protein kinase CLK2 (Homo sapiens) (P49760 whole entry, looked up): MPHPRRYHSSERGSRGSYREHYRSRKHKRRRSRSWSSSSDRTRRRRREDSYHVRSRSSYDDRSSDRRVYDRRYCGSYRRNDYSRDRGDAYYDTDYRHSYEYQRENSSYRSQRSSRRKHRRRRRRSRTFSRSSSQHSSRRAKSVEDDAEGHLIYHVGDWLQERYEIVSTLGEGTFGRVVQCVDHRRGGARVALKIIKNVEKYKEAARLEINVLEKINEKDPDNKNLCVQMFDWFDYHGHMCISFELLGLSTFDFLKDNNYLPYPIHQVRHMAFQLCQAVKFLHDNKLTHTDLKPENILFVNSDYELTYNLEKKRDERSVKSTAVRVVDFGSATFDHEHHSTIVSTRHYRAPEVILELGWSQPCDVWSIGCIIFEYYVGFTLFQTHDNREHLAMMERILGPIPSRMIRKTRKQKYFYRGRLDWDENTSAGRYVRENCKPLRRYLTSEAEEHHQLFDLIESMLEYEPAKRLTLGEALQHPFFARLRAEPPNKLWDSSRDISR
Sequence of Cyclin-dependent kinase 5 (Homo sapiens) (Q00535 whole entry, looked up): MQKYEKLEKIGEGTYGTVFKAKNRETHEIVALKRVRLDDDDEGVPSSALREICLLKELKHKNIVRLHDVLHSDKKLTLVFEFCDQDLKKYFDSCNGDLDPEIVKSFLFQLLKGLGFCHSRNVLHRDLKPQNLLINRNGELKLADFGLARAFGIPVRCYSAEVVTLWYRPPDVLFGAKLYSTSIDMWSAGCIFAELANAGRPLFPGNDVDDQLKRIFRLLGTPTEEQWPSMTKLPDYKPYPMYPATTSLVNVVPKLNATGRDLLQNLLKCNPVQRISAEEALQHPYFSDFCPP
Sequence of Casein kinase I isoform gamma-3 (Homo sapiens) (Q9Y6M4 whole entry, looked up, canonical isoform): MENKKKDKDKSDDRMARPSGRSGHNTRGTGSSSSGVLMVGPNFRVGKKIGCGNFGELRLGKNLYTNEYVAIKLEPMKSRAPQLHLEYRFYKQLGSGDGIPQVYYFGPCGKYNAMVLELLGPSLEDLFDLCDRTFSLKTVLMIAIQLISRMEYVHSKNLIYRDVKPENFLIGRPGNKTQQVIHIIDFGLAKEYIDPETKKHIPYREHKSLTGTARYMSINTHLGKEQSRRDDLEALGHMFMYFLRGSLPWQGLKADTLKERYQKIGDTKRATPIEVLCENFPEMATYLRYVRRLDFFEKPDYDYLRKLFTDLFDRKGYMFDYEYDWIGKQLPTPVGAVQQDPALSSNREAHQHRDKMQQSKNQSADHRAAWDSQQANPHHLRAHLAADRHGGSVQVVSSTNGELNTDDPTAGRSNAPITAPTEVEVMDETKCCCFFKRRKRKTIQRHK
T1 sequence (P24864 whole entry, looked up): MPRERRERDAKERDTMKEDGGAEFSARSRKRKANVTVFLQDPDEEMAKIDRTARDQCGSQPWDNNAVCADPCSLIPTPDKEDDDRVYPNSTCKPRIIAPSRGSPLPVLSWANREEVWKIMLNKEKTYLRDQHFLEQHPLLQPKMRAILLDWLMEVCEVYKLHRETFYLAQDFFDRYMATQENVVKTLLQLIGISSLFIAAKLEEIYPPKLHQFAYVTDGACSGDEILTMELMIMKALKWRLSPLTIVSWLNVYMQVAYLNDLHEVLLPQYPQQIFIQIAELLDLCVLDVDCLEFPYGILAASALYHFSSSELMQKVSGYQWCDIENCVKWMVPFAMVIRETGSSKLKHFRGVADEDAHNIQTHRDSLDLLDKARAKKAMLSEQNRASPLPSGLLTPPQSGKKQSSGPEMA
T1 sequence (Q00526 whole entry, looked up): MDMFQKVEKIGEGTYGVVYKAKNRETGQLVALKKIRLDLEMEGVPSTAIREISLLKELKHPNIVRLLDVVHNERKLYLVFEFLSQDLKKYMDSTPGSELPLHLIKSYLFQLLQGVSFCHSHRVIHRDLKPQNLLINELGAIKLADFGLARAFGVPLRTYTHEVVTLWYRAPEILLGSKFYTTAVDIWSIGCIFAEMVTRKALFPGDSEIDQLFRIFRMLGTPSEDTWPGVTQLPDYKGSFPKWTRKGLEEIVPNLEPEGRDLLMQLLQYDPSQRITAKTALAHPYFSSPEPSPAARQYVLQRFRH
Sequence of Cyclin-dependent kinase 6 (Homo sapiens) (Q00534 whole entry): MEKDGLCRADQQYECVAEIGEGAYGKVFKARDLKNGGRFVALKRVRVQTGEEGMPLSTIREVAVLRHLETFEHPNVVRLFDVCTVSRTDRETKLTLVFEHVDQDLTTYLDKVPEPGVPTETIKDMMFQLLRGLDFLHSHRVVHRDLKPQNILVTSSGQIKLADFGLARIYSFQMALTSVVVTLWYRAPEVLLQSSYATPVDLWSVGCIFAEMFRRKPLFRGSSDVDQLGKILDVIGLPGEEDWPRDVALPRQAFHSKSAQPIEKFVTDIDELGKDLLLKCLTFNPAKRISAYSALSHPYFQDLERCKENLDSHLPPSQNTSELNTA
Sequence of Cyclin-dependent kinase 1 (Homo sapiens) (P06493 whole entry, looked up): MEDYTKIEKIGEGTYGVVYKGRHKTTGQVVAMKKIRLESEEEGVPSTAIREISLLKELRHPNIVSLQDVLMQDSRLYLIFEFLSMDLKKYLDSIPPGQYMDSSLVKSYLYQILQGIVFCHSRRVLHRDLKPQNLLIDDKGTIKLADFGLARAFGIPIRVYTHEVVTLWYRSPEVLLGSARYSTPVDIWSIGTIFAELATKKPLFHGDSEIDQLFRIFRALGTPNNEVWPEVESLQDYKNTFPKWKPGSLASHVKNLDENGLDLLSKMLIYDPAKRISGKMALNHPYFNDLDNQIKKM
Sequence of Cyclin-dependent kinase 4 (Homo sapiens) (P11802 whole entry): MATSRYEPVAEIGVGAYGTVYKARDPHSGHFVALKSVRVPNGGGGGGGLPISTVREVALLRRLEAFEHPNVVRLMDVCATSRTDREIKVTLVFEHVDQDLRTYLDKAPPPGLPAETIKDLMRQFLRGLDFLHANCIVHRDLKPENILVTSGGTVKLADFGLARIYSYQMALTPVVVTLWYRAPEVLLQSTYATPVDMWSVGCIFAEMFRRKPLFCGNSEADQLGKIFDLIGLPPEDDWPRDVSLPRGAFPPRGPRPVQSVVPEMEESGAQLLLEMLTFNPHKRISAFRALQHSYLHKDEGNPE

CN1CCC(n2cnc(-c3ccc(F)cc3)c2-c2ccnc(NCCO)n2)CC1
inhibition [1]: 5.84%
inhibition [2]: 4.27%
inhibition [3]: 10.2%
inhibition [4]: 0.37%
inhibition [5]: 1.31%
inhibition [6]: 1.69%
inhibition [7]: -0.92%
inhibition [8]: 4.05%
inhibition [9]: 4.55%
inhibition [10]: 1.13%
inhibition [11]: -0.43%
inhibition [12]: 2.07%
inhibition [13]: 2.04%
inhibition [14]: 0.67%
inhibition [15]: 0.7%
inhibition [16]: 3.75%
inhibition [17]: 2.73%
inhibition [18]: 1.02%
inhibition [19]: 2.41%
inhibition [20]: 3.29%

Cc1cc(O)cc(C)c1/C=C/c1cncc(C(=O)OC(C)(C)C)c1
inhibition [1]: 3.13%
inhibition [2]: 2.26%
inhibition [3]: 3.16%
inhibition [4]: 0.41%
inhibition [5]: 3.26%
inhibition [6]: 1.03%
inhibition [7]: 0.25%
inhibition [8]: 2.66%
inhibition [9]: 6.74%
inhibition [10]: 0.28%
inhibition [11]: 1.16%
inhibition [12]: 2.59%
inhibition [13]: 3.59%
inhibition [14]: 0.74%
inhibition [15]: 2.53%
inhibition [16]: 3.38%
inhibition [17]: 5.01%
inhibition [18]: 0.65%
inhibition [19]: 0.81%
inhibition [20]: 3.45%

Cc1nnc(-c2cccc(-c3ccc(C(=O)NCC4CC4)cc3)c2)o1
inhibition [1]: 4.15%
inhibition [2]: 3.29%
inhibition [3]: 3.17%
inhibition [4]: -0.13%
inhibition [5]: 2.72%
inhibition [6]: 2.01%
inhibition [7]: 13.5%
inhibition [8]: 4.78%
inhibition [9]: 4.88%
inhibition [10]: 3.15%
inhibition [11]: -0.73%
inhibition [12]: 1.46%
inhibition [13]: 2.47%
inhibition [14]: 0.47%
inhibition [15]: 1.45%
inhibition [16]: 2.21%
inhibition [17]: 4.2%
inhibition [18]: 1.61%
inhibition [19]: 1.14%
inhibition [20]: 2.84%

FC(F)(F)CNc1nccc(-c2cnn3ncccc23)n1
inhibition [1]: 14.1%
inhibition [2]: 3.44%
inhibition [3]: 10.6%
inhibition [4]: 4.59%
inhibition [5]: 29.1%
inhibition [6]: 1.79%
inhibition [7]: 14.1%
inhibition [8]: 4.11%
inhibition [9]: 16.4%
inhibition [10]: 1.36%
inhibition [11]: 11.2%
inhibition [12]: 2.33%
inhibition [13]: 10.8%
inhibition [14]: 3.62%
inhibition [15]: 22.9%
inhibition [16]: 0.9%
inhibition [17]: 3.37%
inhibition [18]: 5.19%
inhibition [19]: 51%
inhibition [20]: 0.47%

CNC(=O)c1cncc(/C=C/c2ccccc2C)c1
inhibition [1]: 2.72%
inhibition [2]: 2.23%
inhibition [3]: 3.55%
inhibition [4]: 1.72%
inhibition [5]: 7.81%
inhibition [6]: 1.87%
inhibition [7]: 11%
inhibition [8]: 12%
inhibition [9]: 16.4%
inhibition [10]: 7.08%
inhibition [11]: 0.23%
inhibition [12]: 1.9%
inhibition [13]: 7.47%
inhibition [14]: 4.11%
inhibition [15]: 10.4%
inhibition [16]: 3.69%
inhibition [17]: 4.46%
inhibition [18]: 2.83%
inhibition [19]: 2.46%
inhibition [20]: 1.79%

OCCCNc1nccc(-c2c(-c3ccc(F)cc3)nn3cc(C(F)(F)F)ccc23)n1
inhibition [1]: 4.56%
inhibition [2]: 1.62%
inhibition [3]: 7.33%
inhibition [4]: 1.54%
inhibition [5]: 2.59%
inhibition [6]: 0.91%
inhibition [7]: -3.65%
inhibition [8]: 0.52%
inhibition [9]: 3.87%
inhibition [10]: 1.49%
inhibition [11]: 0.86%
inhibition [12]: 0.94%
inhibition [13]: 3.36%
inhibition [14]: 2.06%
inhibition [15]: 3.96%
inhibition [16]: 1.79%
inhibition [17]: 5.92%
inhibition [18]: 0.1%
inhibition [19]: 1.15%
inhibition [20]: 0.35%

CN1CCN(Cc2ccc(-c3cc4ncnc(Nc5ccc(OCc6cccc(F)c6)c(Cl)c5)c4s3)o2)CC1
inhibition [1]: 4.06% and 5.69%
inhibition [2]: 2.07% and 2.73%
inhibition [3]: 3.72% and 4.9%
inhibition [4]: 1.26% and -0.15%
inhibition [5]: 3.35%
inhibition [6]: 2.79% and 0.8%
inhibition [7]: 5.88% and 5.34%
inhibition [8]: 3.41% and 3.54%
inhibition [9]: 4.99% and 6.73%
inhibition [10]: -1.62% and 3.97%
inhibition [11]: -0.88% and -0.53%
inhibition [12]: 0.41% and 3.55%
inhibition [13]: 4.82% and 8.07%
inhibition [14]: 1.3% and 1.22%
inhibition [15]: 2.71% and 2.36%
inhibition [16]: -3.55% and 3.09%
inhibition [17]: -1.42% and 9.4%
inhibition [18]: -0.35% and 2.37%
inhibition [19]: -0.11% and 1.21%
inhibition [20]: -0.14% and 1.15%

O=C(Nc1n[nH]c2nnc(-c3cccnc3)cc12)C1CC1
inhibition [1]: -0.48%
inhibition [2]: -0.12%
inhibition [3]: 0.24%
inhibition [4]: 33.3%
inhibition [5]: 72.5%
inhibition [6]: 65.5%
inhibition [7]: 91.2%
inhibition [8]: 38.9%
inhibition [9]: 75.3%
inhibition [10]: 35.9%
inhibition [11]: 81.4%
inhibition [12]: 13.7%
inhibition [13]: 56.1%
inhibition [14]: 27.2%
inhibition [15]: 69.2%
inhibition [16]: 19.7%
inhibition [17]: 64.6%
inhibition [18]: 5.98%
inhibition [19]: 43.4%
inhibition [20]: 0.24%

CCS(=O)(=O)c1ccc(OC)c(Nc2ncc(-c3cccc(F)c3)o2)c1
inhibition [1]: 4.64%
inhibition [2]: 3.7%
inhibition [3]: 4.58%
inhibition [4]: 1.72%
inhibition [5]: 0.96%
inhibition [6]: 3.74%
inhibition [7]: 4.31%
inhibition [8]: 4.05%
inhibition [9]: 5.69%
inhibition [10]: -0.92%
inhibition [11]: -2.15%
inhibition [12]: 2.69%
inhibition [13]: 4.19%
inhibition [14]: 0.21%
inhibition [15]: 1.39%
inhibition [16]: 3.05%
inhibition [17]: 1.82%
inhibition [18]: 13%
inhibition [19]: 63.1%
inhibition [20]: 2.49%

Cc1cc(O)cc(C)c1/C=C/c1cncc(C(N)=O)c1
inhibition [1]: 2.37%
inhibition [2]: 2.87%
inhibition [3]: 2.49%
inhibition [4]: 0.12%
inhibition [5]: 1.3%
inhibition [6]: 1.56%
inhibition [7]: 1.98%
inhibition [8]: 2.51%
inhibition [9]: 3.29%
inhibition [10]: -0.91%
inhibition [11]: 1.41%
inhibition [12]: 2.84%
inhibition [13]: 3.26%
inhibition [14]: 0.63%
inhibition [15]: 1.61%
inhibition [16]: 3.58%
inhibition [17]: 4.03%
inhibition [18]: -0.7%
inhibition [19]: 2.41%
inhibition [20]: 1.21%

CS(=O)(=O)CCNCc1ccoc1-c1ccc2ncnc(Nc3ccc(OCc4ccccc4)cc3)c2c1
inhibition [1]: 0.93%
inhibition [2]: 1.14%
inhibition [3]: 0.44%
inhibition [4]: -0.72%
inhibition [5]: 1.35%
inhibition [6]: 1.48%
inhibition [7]: 3.32%
inhibition [8]: 1.98%
inhibition [9]: 3.45%
inhibition [10]: -1.56%
inhibition [11]: -1.1%
inhibition [12]: 0.34%
inhibition [13]: 2.91%
inhibition [14]: 0.75%
inhibition [15]: 1.14%
inhibition [16]: -0.43%
inhibition [17]: 5.44%
inhibition [18]: 0.36%
inhibition [19]: -2.93%
inhibition [20]: -0.17%

CNC(=O)c1ncccc1Nc1nc(Nc2cc3c(cc2OC)CCCN3C(=O)CN(C)C)nc2[nH]ccc12
inhibition [1]: 5.64%
inhibition [2]: 2.52%
inhibition [3]: 6.23%
inhibition [4]: 1.79%
inhibition [5]: 5.38%
inhibition [6]: 2.38%
inhibition [7]: 9.91%
inhibition [8]: 7.73%
inhibition [9]: 9.82%
inhibition [10]: 3.92%
inhibition [11]: 1.69%
inhibition [12]: 5.18%
inhibition [13]: 11.4%
inhibition [14]: 3.84%
inhibition [15]: 6.35%
inhibition [16]: 3.87%
inhibition [17]: 7.17%
inhibition [18]: 54.3%
inhibition [19]: 93.1%
inhibition [20]: 1.98%

COC(=O)Nc1nc2ccc(Oc3ccc(NC(=O)Nc4cc(C(F)(F)F)ccc4F)cc3)cc2s1
inhibition [1]: -0.08%
inhibition [2]: -1.45%
inhibition [3]: 0.18%
inhibition [4]: 0.44%
inhibition [5]: 3.26%
inhibition [6]: 1.75%
inhibition [7]: 3.03%
inhibition [8]: 1.36%
inhibition [9]: 2.74%
inhibition [10]: 0.88%
inhibition [11]: -0.71%
inhibition [12]: 0.7%
inhibition [13]: 2.02%
inhibition [14]: 0.77%
inhibition [15]: 1.66%
inhibition [16]: 0.38%
inhibition [17]: 2.05%
inhibition [18]: 0.47%
inhibition [19]: 3.04%
inhibition [20]: 0.06%

CN(C)CCNC(=O)Nc1ccc(N(C)c2ccnc(Nc3ccc(CS(C)(=O)=O)cc3)n2)cc1
inhibition [1]: 4.71%
inhibition [2]: 2.93%
inhibition [3]: 4.26%
inhibition [4]: 0.42%
inhibition [5]: 2.58%
inhibition [6]: 1.03%
inhibition [7]: 0.46%
inhibition [8]: 3.93%
inhibition [9]: 5.24%
inhibition [10]: 1.45%
inhibition [11]: 0.2%
inhibition [12]: 3.81%
inhibition [13]: 4.81%
inhibition [14]: 0.85%
inhibition [15]: 2.57%
inhibition [16]: 0.28%
inhibition [17]: 4.3%
inhibition [18]: 0.9%
inhibition [19]: 3.79%
inhibition [20]: 2.16%
